# The list is not random: actives were taken first. Their share in the collection is about 4.2%.
# ClpP mod: qHTS Assay for Activators of ClpP; AID 651965, 2013; purified B. subtilis ClpP, FRET peptide cleavage, 20 min; ATP-dependent Clp protease proteolytic subunit (Bacillus subtilis (strain 168)), P80244; 340,000 compounds, 1.9% hits; Potency, µM (titrated, usually from 57.5 µM), without a hit: top-dose activity change, negative = active; active = well fitted falling curve with a large enough effect; inconclusive = small, poorly fitted or top-dose-only effect; inactive = no such curve, though single readings can be large or run the other way; note: potency is the fitted concentration of half-maximal effect; the source files actives as falling curves though it sought activators and does not explain the sign; nearly all actives have a fitted effect of over 65% in size
# Target sequence (P80244 whole entry, looked up): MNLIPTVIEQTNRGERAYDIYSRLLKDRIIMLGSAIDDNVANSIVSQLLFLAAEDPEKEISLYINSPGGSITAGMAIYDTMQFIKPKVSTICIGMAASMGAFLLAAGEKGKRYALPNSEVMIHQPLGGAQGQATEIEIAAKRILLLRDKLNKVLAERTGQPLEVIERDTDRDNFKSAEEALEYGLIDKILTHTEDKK
#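 Buffer: 100 mM Tris/HCl pH8, 100 mM KCl, 0.05% low protease BSA, 2.5% glycerol, 0.01% Tween-20. ClpP 10 microg/mL final; 20 min RT; delta FRET normalized to ADEP and DMSO controls.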
# uPA surface inh: blocks generation of uPA at the cell surface. cell surface uPA generation assay, qHTS. Potency, µM (titrated, usually from 38.3 µM), inactives show at the top dose activity change, negative = inhibition, usual class: inhibitors. 330,000 compounds, 0.31% hits. AID 540303; active = well fitted inhibition curve with a large enough effect; inconclusive = small, poorly fitted or top-dose-only effect; inactive = no such curve, though single readings can be large or run the other way; tested in mouse RAW 264.7 cells; note: potency is the fitted concentration of half-maximal effect; % is set by controls: 0 for no effect and ±100 for the full control effect; nearly all actives have a fitted effect of over 55% in size
# TCR act: activators of T cell receptors. primary human leukocytes, anti-CD3, IL-2 HTRF, 48 h. Potency, µM (series often up to 9.22 µM), for inactives: at the top dose activation of IL-2 secretion, usual class: activators. 330,000 tested, under 10 active. AID 504894; note: % of control where 0% means no effect
#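 Compounds are tested in HTS on primary human leukocytes co-incubated with a-CD3 beads for 48 hr. IL-2 output is measured by time-resolved FRET.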
# Sfp inh: inhibitors of Bacillus subtilis Sfp phosphopantetheinyl transferase | Potency, µM, without a hit: largest response in the series, negative = inhibition, actives largely listed as inhibitors | Biochemical Sfp PPTase activity, qHTS | 310,000 compounds, 3.5% hits | AID 1490 | Q9F4F7;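 note: the enzyme is Sfp with the accession as filed and its product quenches rhodamine fluorescence; potency is the fitted concentration of half-maximal effect; 0% = enzyme reaction without inhibitor and -100% = no enzyme wells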
#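 Compounds were incubated with enzyme (final 15 nM) for 15 min at room temperature before substrate addition started the reaction. Fluorescence at 525 nm excitation, 598 nm emission was recorded immediately and after 30 minutes.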
# Sfp inh conf: confirmation of Bacillus subtilis Sfp PPTase inhibitors; shares compounds with Sfp inh; Sfp PPTase enzymatic assay, qHTS titration; Potency, µM (doses to about 114 µM), for inactives: top-dose activity change, negative = inhibition, most hits filed as inhibitors; 380 compounds, 79% hits;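 note: potency is the fitted concentration of half-maximal effect; plate controls were uninhibited Sfp reaction for no effect and no enzyme control for full effect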
# Target sequence (Q9F4F7 whole entry, looked up): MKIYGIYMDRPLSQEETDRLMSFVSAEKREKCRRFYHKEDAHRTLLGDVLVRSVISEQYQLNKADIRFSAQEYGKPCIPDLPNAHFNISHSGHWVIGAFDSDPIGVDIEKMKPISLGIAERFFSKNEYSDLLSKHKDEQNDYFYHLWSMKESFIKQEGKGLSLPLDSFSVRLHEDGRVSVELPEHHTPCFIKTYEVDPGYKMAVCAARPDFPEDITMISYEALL
# Sfp gel assay: Inhibits Bacillus subtilis Sfp phosphopantetheinyl transferase; shares compounds with Sfp inh; 210 compounds, 20% hits; Potency, µM, usual class: inhibitors; purified Sfp, gel-based phosphopantetheinylation read-out; AID 2707;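 active = potency below 100 µM; inconclusive = dose-dependent response but potency above 100 µM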;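 note: band intensities scaled against SCH202676 control wells before curve fitting; potency is an IC50 for inhibitors of Sfp transfer activity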
# An asterisk follows results filed as active; i = inactive; ? = inconclusive; . = not tested or not shown; ! = repeats disagree; [ ] = remark or other dose. Unless noted, calls come from the whole dose curve; as a rule, active = well fitted curve in the direction sought with a large enough effect; inconclusive = small, poorly fitted or top-dose-only effect, or another doubt; inactive = no such curve, though single readings can be large; an effect the other way counts as inactive or inconclusive.
SMILES,ClpP mod,uPA surface inh,TCR act,Sfp inh,others
COc1ccccc1N1CCN(C(=O)c2oc3cc(C)cc(C)c3c2C)CC1,-1%,-4%,1%[46.1 µM],2µM*,Sfp inh conf=47µM*;Sfp gel assay=i
CC(C)(C)NC(=O)CSc1nc2ccccc2n1-c1ccccc1,-3%,10%,0%,50µM*,
Nc1ccccc1Sc1nc2ccccc2[nH]1,.,-7%,6%,7.9µM*,Sfp inh conf=37µM*
CC1=NNC(=O)/C1=C\c1cn(-c2ccccc2)nc1-c1ccccc1,.,-11%,-2%,3.5µM*,Sfp inh conf=42µM*;Sfp gel assay=19µM*
CC(=O)N1CCN(c2ccc(NCc3cccs3)cc2)CC1,-1%,-8%,3%,22µM*,
CCOc1ccc(N2C(=O)CC(Sc3n[nH]c(-c4ccccc4)n3)C2=O)cc1 (stereo not drawn),0%,8%,0%,?,
CCOC(=O)c1c(NS(=O)(=O)c2cccc(OC)c2)sc2c1CCC2,0%,4%,.,2.8µM*,Sfp inh conf=26µM*
COc1ccc(CNc2nc(-c3ccccc3)nn2S(=O)(=O)c2ccccc2)cc1,-11%,.,.,.,
N#Cc1cccc(NC(=O)COC(=O)Cn2nc(-c3ccccc3)oc2=O)c1,-3%,6%,-4%,.,
Cc1ccc(-c2nc3ccccc3n3c(C)nnc23)cc1,.,.,.,12%,
CC(=O)N1CCN(c2ccc(NCc3ccc4c(c3)OCO4)cc2)CC1,-3%,-4%,-6%,16µM*,Sfp inh conf=21µM*;Sfp gel assay=i
CN1CCN(c2ncc3nc(-c4cccs4)c(=O)n(CCC#N)c3n2)CC1,.,.,.,-14%,
CC1=C(C(=O)Nc2ccc(C)cc2C)C(c2cccs2)n2nc(SCc3cccc(C)c3)nc2N1 (stereo not drawn),-1%,.,.,.,
COc1ccc(-c2nsc3c(N4CCCCC4C)ncnc23)cc1 (stereo not drawn),-29%,3.2µM*,0%,-10%,
C[C@@H]1CN([C@@H](C)CO)C(=O)CCCn2nncc2CO[C@@H]1CN(C)C(=O)c1ccccc1,-1%,.,.,.,
NNc1nncc2ccccc12,.,.,.,5µM*!,Sfp inh conf=?;Sfp gel assay=74µM*
COCCNC(=O)CNC(=S)N(Cc1ccccc1)Cc1cccnc1,3%,7%,-8%,19%,
COc1cccc(-c2nn(C)c3sc(C(=O)NCc4ccc(C)o4)cc23)c1,?,-10%,-5%,3.5µM*,Sfp inh conf=24µM*
O=c1cc(-c2ccc(Cl)cc2)[nH]c2ccccc12,-19%,?,7%,-12%,
Cc1cc(C)cc(OCC(=O)Nc2ccc(S(=O)(=O)Nc3onc(C)c3C)cc2)c1,-2%,.,.,.,
Cn1nnc(NC(=S)NC(=O)c2ccco2)n1,-4%,-1%,0%[46.1 µM],6.3µM*,Sfp inh conf=?;Sfp gel assay=i
Cc1ccc2nc(Nc3ccc(Br)cc3)nc(-c3ccccc3)c2c1,0%,.,.,.,
COCCCn1c(=O)c2ccccc2n2c(=S)[nH]nc12,4%,-3%,1%,79µM*,
CC(C)OC(=O)c1cccc(C(=O)O)n1,0%,6%,6%[46.1 µM],50µM*,
CN1/C(=C\C(=O)CSc2nnc(NCc3ccccc3)s2)C(C)(C)c2ccccc21,1%,-2%,-4%[46.1 µM],-18%,
SMILES,ClpP mod,uPA surface inh,TCR act,Sfp inh,others
CCCCCN(CCCCC)c1ccc(/C=C/c2ccnc3ccccc23)cc1,2%,.,.,.,
O=C(NCc1cccnc1)C12CC3CC(CC(Cl)(C3)C1)C2,-2%,-3%,6%,10%,
NCc1csc(Nc2nncc3ccccc23)n1,-6%,.,.,.,
Cc1ccc(NC(=O)c2cncc(Br)c2)nc1,-3%,-2%,2%,11%,
CC(C)(C)NS(=O)(=O)c1ccc(Oc2ncc(C(F)(F)F)cc2Cl)cc1,-1%,9%,2%,25µM*,Sfp inh conf=53µM*;Sfp gel assay=i
COC(=O)[C@@]12C[C@@H](CC(=O)NCCC(C)C)C(=O)N(CCc3ccc(OC)c(OC)c3)C1=CCC(C)(C)C2,0%,.,.,.,
Cc1ccc(C2=NN=C(NC(=O)CSc3nncn3C)SC2)cc1,1%,-6%,10%,8.9µM*,Sfp inh conf=26µM*
O=C(O)CCc1ccc(-c2cccs2)n1-c1ccc(C(=O)O)cc1,-3%,-30%,3%,28µM*,
O=C(Nc1ccc2c(c1)OCO2)c1ccc(Br)o1,1%,-16%,-6%,-9%,
c1cncc(-c2nc(-c3ccco3)cs2)c1,-10%,-3%,0%,7.9µM*,Sfp inh conf=15µM*
CCCCNc1ncnc2oc(-c3ccco3)c(-c3ccco3)c12,4%,.,.,.,
COc1ccccc1C1=Nn2c(COc3ccccc3)nnc2SC1,.,.,.,14µM*,Sfp inh conf=11µM*
Cc1cc(Nc2cccc(Cl)c2)nc(NCc2ccccc2)n1,?,?,0%[46.1 µM],16µM*,Sfp inh conf=59µM*;Sfp gel assay=?
O=C(O)Cc1sc(N/N=C\c2ccncc2)nc1-c1ccccc1,-3%,6%,0%,28µM*,
COc1ccc(S(=O)(=O)N(CC(=O)O)c2ccccn2)cc1,-4%,2%,-2%,11%,
Cn1c(=O)c(=O)n(C)c2cc(N3CCOCC3)c(NS(=O)(=O)c3ccc(Br)cc3)cc21,?,-1%,-10%,45µM*,
Cc1cccc(Nc2nc(NCc3ccco3)c3ccccc3n2)c1,20µM*,-13%,-2%[46.1 µM],2.5µM*,Sfp inh conf=37µM*;Sfp gel assay=i
Cc1cc(NC(=O)CSc2nc3c([nH]c4ccccc43)c(=O)n2-c2cccc(C(F)(F)F)c2)no1,28µM*,18%,-6%[46.1 µM],5%,
C1=C(c2ccccc2)CCN(c2nc3ccccc3n3cnnc23)C1,?,2%,-6%,28µM*,Sfp inh conf=37µM*
CC(OC(=O)Cc1ccsc1)C(=O)Nc1ccc(Cl)cn1 (stereo not drawn),25µM*,7%,1%,.,
Cc1ccc(-c2nn[nH]n2)o1,1%,.,-4%,25µM*,Sfp inh conf=12µM*;Sfp gel assay=i
CCCNC(=O)Cn1nc(-c2ccccc2OC)ccc1=O,-1%,.,.,.,
CCC(C)(C)n1nnnc1C(c1ccc(O)c(OC)c1)N1CCc2ccccc2C1 (stereo not drawn),0%,.,-2%,3.5µM*,Sfp inh conf=5.9µM*
CN1OC[C@@H]2CN[C@H](c3cccc(Oc4ccccc4)c3)C[C@@H]21,-9%,.,.,.,
COc1ccc(N2CCN(CC(O)COc3ccc(C(C)C)c(C)c3)CC2)cc1 (stereo not drawn),-1%,.,.,.,
N#CC1=C(N)N(c2ccccc2)C(c2ccccc2)C1(C#N)C#N (stereo not drawn),10µM*,-4%,-27%,8%,
COc1cc(-c2cc(-c3ccccc3)nc(SCC(=O)Nc3nccs3)c2C#N)cc(OC)c1OC,25µM*,1%,-18%,-18%,
COCCNC(=S)N/N=C1\CC(C)CC(C)(C)C1 (stereo not drawn),-1%,1%,.,50µM*,
CCOC(=O)C[n+]1c(C)sc2ccc(OC)cc21,2%,-3%,2%,1µM*,Sfp inh conf=6.6µM*;Sfp gel assay=i
